sEH activator – soluble epoxide hydrolase activators, primary screen, biochemical, human sEH | Bifunctional epoxide hydrolase 2 (Homo sapiens), P34913 | purified human sEH enzymatic activity, activator screen | activation, % at 2 µM | 0.04% of 91,000 active | AID 717, 2007; in the data active = activation above about 37%
CYP2C9 act – human CYP2C9 activators, primary screen, biochemical, luminescence | Cytochrome P450 2C9 (Homo sapiens), P11712 | recombinant CYP2C9, luciferin-H conversion; active compounds read high; factor 1 = untreated enzyme, 0 = blocked | activation factor at 5 µM | 1.4% of 96,000 active | AID 1024, 2008;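 active = activation factor of 2 or more for CYP2C9 at a 5 µM dose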
Target sequence (P11712 whole entry, looked up): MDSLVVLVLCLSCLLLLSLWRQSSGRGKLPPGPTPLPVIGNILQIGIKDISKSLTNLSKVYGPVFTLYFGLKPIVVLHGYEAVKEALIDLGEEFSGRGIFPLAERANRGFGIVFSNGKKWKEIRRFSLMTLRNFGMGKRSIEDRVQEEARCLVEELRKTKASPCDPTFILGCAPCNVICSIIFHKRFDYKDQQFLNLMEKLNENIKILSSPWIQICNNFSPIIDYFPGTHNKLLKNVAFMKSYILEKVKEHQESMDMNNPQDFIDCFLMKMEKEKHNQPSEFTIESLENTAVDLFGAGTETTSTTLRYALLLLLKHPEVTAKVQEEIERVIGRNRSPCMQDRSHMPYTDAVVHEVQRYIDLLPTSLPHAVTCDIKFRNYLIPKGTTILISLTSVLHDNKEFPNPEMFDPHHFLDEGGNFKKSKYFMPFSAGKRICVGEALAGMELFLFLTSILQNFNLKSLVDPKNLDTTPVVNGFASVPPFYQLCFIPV
CYP2C19 act – human CYP2C19 activators, primary screen, biochemical, luminescence; Cytochrome P450 2C19 (Homo sapiens), P33261; recombinant CYP2C19, luciferin-H EGE luminescence; active compounds read high; 0 = fully inhibited enzyme, 1 = untreated enzyme; activation factor at 5 µM; 96,000 tested, under 10 active; AID 1025, 2008;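 active = activation factor of at least 2 at 5 µM in the primary screen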
CYP2C9 inh – blockers of cytochrome P450 2C9 activity – biochemical, luminescence, ADME assay, primary screen; 20% of 96,000 active; inhibition, % at 5 µM; AID 777, 2007; CYP2C9 Supersomes, luciferin-H conversion; P11712;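 active = blocking of liver enzyme CYP2C9 beyond about 50% at 5 µM, limit read from the data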
CYP2C19 inh – blockers of cytochrome P450 2C19 activity – biochemical, luminescence, ADME assay, primary screen; CYP2C19 Supersomes, luciferin-H EGE luminescence, 30 min; 21% of 96,000 active; inhibition, % at 5 µM; AID 778, 2007;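 active = CYP2C19 inhibition above a set limit at 5 µM in the primary screen, cut at about 50% in these data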
sEH inhibitor – soluble epoxide hydrolase inhibitors, primary screen, biochemical, human sEH | Bifunctional epoxide hydrolase 2 (Homo sapiens), P34913 | recombinant human sEH enzymatic activity assay | inhibition, % at 2 µM | 0.34% of 91,000 active; in the data active = inhibition above about 80%
Of the large screens only hits and unclear results are named; the others gave an inactive call. Hits are enriched below; roughly 27% of the tested compounds scored in any of these assays.

C=CCNC(=O)C1CCCN(S(C)(=O)=O)C1 (stereo unspecified)	none
Fc1ccc(CNc2nc3ccccc3n3cnnc23)cc1	none
CC(C)C(NC(=O)C(c1ccccc1)c1ccccc1)c1nc2ccccc2[nH]1 (stereo unspecified)	none
CCN(CC)S(=O)(=O)c1cc(-c2nnc(-c3ccc(Br)cc3)o2)ccc1Cl	CYP2C9 inh 60.4
O=C(NCc1ccc(F)cc1)c1cc2sccc2n1Cc1ccc(F)cc1	none (no result: CYP2C9 act, CYP2C19 act, CYP2C9 inh, CYP2C19 inh)
O=C(COc1ccc(Br)cc1)Nc1ccc(-c2nnc(-c3ccco3)o2)cc1	CYP2C19 inh 64
O=C(Cn1cc(C(=O)c2cccs2)c2ccccc21)NCc1ccc2c(c1)OCO2	CYP2C9 inh 73.1, CYP2C19 inh 63.9 (no result: sEH activator, sEH inhibitor)
COc1ccc(NC(=O)N(Cc2ccc(C)cc2)Cc2cccnc2)c(OC)c1	CYP2C9 inh 90, CYP2C19 inh 97
CCN(CC)S(=O)(=O)c1ccc2c(c1)nc(CCC(=O)Nc1ccccc1Cc1ccccc1)n2CC	CYP2C9 inh 99.9, CYP2C19 inh 77.1
C=CCS/C(=N\n1cnc2ccccc2c1=O)N(CC)CC	CYP2C9 inh 63, CYP2C19 inh 96
CCOC(=O)N1CCN(c2c(Nc3cc(C)[nH]n3)c(=O)c2=O)CC1	none (no result: sEH activator, sEH inhibitor)
COC(=O)c1oc2ccc(Br)cc2c1NC(=O)CCCN1C(=O)c2ccccc2C1=O	CYP2C9 inh 64 (no result: sEH activator, sEH inhibitor)
CCN(CC)S(=O)(=O)c1c(Br)cc(C)cc1Br	CYP2C9 act 2.5
O=C(Cc1cccs1)N1CCC(c2nc3c(nnn3Cc3ccc(F)cc3)c(=O)[nH]2)CC1	CYP2C9 inh 96 (no result: sEH activator, sEH inhibitor)
CCCCOC(=O)Nc1cc(C(=O)OC)ccc1C(=O)OC	none (no result: sEH activator, sEH inhibitor)
O=C(c1ccccc1)N1CCN(C2c3cccc4cccc(c34)C2NS(=O)(=O)c2ccccc2)CC1 (stereo unspecified)	CYP2C9 inh 74.7, CYP2C19 inh 51.5
COC(=O)c1ccccc1NS(=O)(=O)c1ccc2c3c(cccc13)C(=O)N2	CYP2C9 inh 100, CYP2C19 inh 76
CC(C)(C)C(=O)Nc1c2c(nc3c1CCC3)CCCC2	none
COc1ccc(S(=O)(=O)N2CCN(Cc3ccc4c(c3)OCO4)CC2)c2ccccc12	CYP2C9 inh 73.7, CYP2C19 inh 89.4
Cc1cc(C)n(-c2nnc(C)n2NS(C)(=O)=O)n1	none
COC(=O)C1CSC(C(=O)OC)N1C(=O)CN1CC(C)OC(C)C1 (stereo unspecified)	none
Cc1ccc(C(=O)COC(=O)CNC(=O)c2ccco2)cc1	none (no result: sEH activator, sEH inhibitor)
CCOC(=O)c1cnn(-c2ccc(Cl)cc2)c1C1CCN(C(=O)OC(C)(C)C)CC1	CYP2C9 inh 85, CYP2C19 inh 89
CCOC(=O)c1c(C#N)cnn1-c1ccc(C)cc1	none
Cn1c(=O)cc(SCC(=O)N2CCN(c3ccccc3)CC2)c2ccccc21	CYP2C19 inh 51
O=C(c1cc(-c2ccco2)on1)N1CCN(C(c2ccccc2)c2ccccc2)CC1	none (no result: sEH activator, sEH inhibitor)
CC(C)NC(=O)C1CCN(C(=O)c2cc3sccc3n2Cc2ccc(F)cc2)CC1	CYP2C9 inh 72.3, CYP2C19 inh 56.5
COC(=O)N1CCN(c2ccc(Cl)c(Cl)c2)CC1	CYP2C19 inh 66
CC(=O)/C(=N/Nc1ccccc1C)N1CCOCC1	none
COc1cc(NC(=O)c2cc(-c3cccnc3)nc3ccc(C)cc23)c(OC)cc1Cl	none
N#Cc1nc(-c2cccc3ccccc23)oc1N1CCCCC1	none
COc1ccc(O)c(-c2c(-c3ccc(Cl)cc3)n[nH]c2C)c1	CYP2C9 inh 72.0, CYP2C19 inh 99.0
COc1ccc(-n2nc3c(c2NC(=O)c2c(F)cccc2Cl)CS(=O)C3)cc1 (stereo unspecified)	none
O=C1CC(c2ccccc2)Cc2nc(NCc3ccco3)ncc21 (stereo unspecified)	CYP2C9 inh 51
Cc1csc(NC(=O)C(Cc2ccccc2)n2cccc2)n1 (stereo unspecified)	CYP2C9 inh 62.6
COc1cccc2c1C(=O)O/C2=C/c1ccc2c(c1)OCO2	CYP2C9 inh 55, CYP2C19 inh 62
O=C(O)c1ccccc1C(=O)N1CCN(c2ccccc2)CC1	none
CCCCOc1ccc(OCCNS(=O)(=O)N(C)C)cc1	CYP2C19 inh 53.7
O=C(NCc1ccco1)C1CCC(N2C(=O)c3ccccc3C2=O)CC1 (stereo unspecified)	none
O=C(Nc1ccccc1)OCc1ccccn1	CYP2C19 inh 51
CCOC(=O)CC(=O)Nc1cc(Cl)ccc1O	none (no result: sEH activator, sEH inhibitor)
O=C(N1CCCCC1)N1CCN(C(c2ccccc2)c2ccccc2)CC1	CYP2C9 inh 81, CYP2C19 inh 57
Cc1ccc(CNc2ccc3c(c2)OCO3)cc1	none
O=C(NCc1ccncc1)c1ccc(Br)o1	none (no result: sEH activator, sEH inhibitor)
Cc1ccc(C)c2[nH]c(=O)c(CCNC(=O)c3cc4ccccc4o3)cc12	CYP2C9 inh 52 (no result: sEH activator, sEH inhibitor)
CC1(C)CC(NC(=O)c2cccc3ccccc23)CC(C)(C)N1	none
Cc1ncc([N+](=O)[O-])n1CCOC(=O)c1ccc(Cl)cc1Cl	CYP2C19 inh 51
Fc1ccc(-c2nnc(NC3=NCCCCC3)o2)cc1	CYP2C19 inh 56.5 (no result: sEH activator, sEH inhibitor)
CC(C)COC(=O)Nc1nnc(SCc2ccccc2F)s1	none
CN(C)c1nc(NCc2ccccc2)nc(N/N=C/c2ccc(Cl)cc2Cl)n1	none
O=C(CN(c1ccccc1)S(=O)(=O)c1ccccc1)N1CCN(Cc2ccc3c(c2)OCO3)CC1	CYP2C9 inh 89, CYP2C19 inh 69
Cc1ccc(C(=O)C(C)OC(=O)c2cc3cc([N+](=O)[O-])ccc3oc2=O)cc1 (stereo unspecified)	CYP2C9 inh 88
COC(=O)C1=C(C)N(Cc2ccco2)C(=O)C1	none
Cc1ccc(-n2nnc3c(SCC(=O)NCC4CCCO4)ncnc32)cc1 (stereo unspecified)	CYP2C9 inh 64
CCOc1ccccc1NS(=O)(=O)N(C)C	none
Cc1c(NS(=O)(=O)c2ccc3c(c2)c(=O)n(C)c(=O)n3C)c(=O)n(-c2ccccc2)n1C	none
CCOC(=O)N1CCN(C(=O)c2csc3c2CCCCC3)CC1	CYP2C9 inh 76, CYP2C19 inh 55
COC(=O)c1cn(-c2ccccc2)nc1-c1ccncc1	none
CCCCc1nnc(NC(=O)C(C)Sc2nc(N)cc(=O)[nH]2)s1 (stereo unspecified)	none
CCOC(=O)c1cc(-c2ccc(F)cc2)n(CC(=O)Nc2nccs2)c1C	none (no result: CYP2C9 act, CYP2C19 act, CYP2C9 inh, CYP2C19 inh)
Cc1ccc(S(=O)(=O)N(C)c2ccc(C(=O)N3CCCCC3)cc2)cc1	CYP2C9 inh 74, CYP2C19 inh 55
COC(=O)C1=C(O)C(C(=O)OC)C(c2ccc(C)cc2)C(C#N)(C#N)C1c1ccc(C)cc1 (stereo unspecified)	none (no result: CYP2C9 act, CYP2C19 act, CYP2C9 inh, CYP2C19 inh)
Cc1cccc(C)c1NC(=O)C(c1ccc([N+](=O)[O-])cc1)N1CCCCC1 (stereo unspecified)	none

From PubChem BioAssay
